Data reported in PubChem BioAssay AID977607 (Broad Institute, 2014).
Hit rate of the full screen: of about 1,500 compounds, about 460 (31%) were called active. Not shown: some 1% with an inconclusive outcome.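 The calls were made as follows: active = curve reaches 40% activation over neutral controls at an AC40 no higher than the top valid tested concentration; inconclusive = no clear call, values can overlap the other calls; inactive = signal moving opposite to the expected increase, and the rest.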 Not all results are given here. Measured potencies and affinities stand elsewhere.

Assay: activators of glucose-dependent insulin secretion, dose response, cell-based, INS-1E, Gaussia luciferase, luminescence, cherry-pick, set 2 (AID 977607);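 also: 0% = median of the plate neutral control wells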
Conditions: INS-1E GLuc insulin secretion reporter, 2-3 h, stronger effect = higher value; at 35 µM, 100% = signal doubled over neutral wells unless noted

Max activation, inactive:
CCn1ccc(C(=O)Nc2ccccc2SC)n1 -10.4% [at 0.046 µM, 100% = signal doubled over neutral wells], NS(=O)(=O)c1ccc(CNC(=O)c2cc(S(=O)(=O)N3CCOCC3)ccc2N2CCCC2)cc1 -17.8% [at 0.0016 µM, 100% = signal doubled over neutral wells], O=S(=O)(NCc1ccccc1)c1ccc(S(=O)(=O)N2CCCCC2)cc1 -11.7% [at 3.8 µM, 100% = signal doubled over neutral wells], CNS(=O)(=O)c1ccc2c3c(cccc13)C(=O)N2 19.7%, CC(=O)Nc1cccc(-n2c(=O)n(Cc3ccccc3)c(=O)c3[nH]cnc32)c1 18.8% [at 1.2 µM, 100% = signal doubled over neutral wells], N#CCCCc1cc2ccccc2cn1 -14.5% [at 0.046 µM, 100% = signal doubled over neutral wells], COc1cc(/C=N/NC(=O)CNC(=O)c2cccs2)ccc1O -23.7% [at 0.015 µM, 100% = signal doubled over neutral wells], COc1cc(/C=N/Nc2cc(C)nc(NS(=O)(=O)c3ccc(C)cc3)n2)ccc1O 36.9% [at 3.8 µM, 100% = signal doubled over neutral wells], COc1ccc(/C=N/NC(=O)Cn2cnc3ccccc3c2=O)cc1OC 23.7% [at 11 µM, 100% = signal doubled over neutral wells], CCNc1nc(CC)nc2c1oc1ccccc12 -18.9% [at 0.015 µM, 100% = signal doubled over neutral wells], Cc1cccc(-n2c(C)c(C)c3c(N)ncnc32)c1 29.8%, N#CCc1nn2c(-c3ccccc3)ccnc2c1C#N -20% [at 0.015 µM, 100% = signal doubled over neutral wells], COc1ccc(/C=C/c2nc(C#N)c(NCCN(C)C)o2)cc1OC -15.9% [at 0.42 µM, 100% = signal doubled over neutral wells], CCOCC(=O)Nc1c(C(=O)OCC)oc2ccccc12 28.8% [at 3.8 µM, 100% = signal doubled over neutral wells], Nc1[nH]c(C(=O)c2ccccc2)c(-c2ccncc2)c1C(=O)NCc1cccc2ccccc12 -29.2%, C[C@@H]1CN([C@H](C)CO)C(=O)c2cc(C3=CCCCC3)cnc2O[C@H]1CN(C)C(=O)CN1CCOCC1 -24.7% [at 0.005 µM, 100% = signal doubled over neutral wells], O=C(c1cccs1)N(Cc1ccc(Cl)cc1)C1CCS(=O)(=O)C1 (centres undefined) 21.3%, O=C(c1cccs1)N(Cc1cccc(F)c1)C1CCS(=O)(=O)C1 (centres undefined) 26.2% [at 0.005 µM, 100% = signal doubled over neutral wells], CCOC(=O)C1=NN(C(=O)Nc2cccc(C(F)(F)F)c2)C2C(=O)N(c3cccc(C(F)(F)F)c3)C(=O)C12 (centres undefined) 17.3% [at 3.8 µM, 100% = signal doubled over neutral wells], N#Cc1ccc(-c2ccc3c(c2)[C@@H]2[C@@H](CCN2C(=O)C2CCCC2)[C@@H](CO)N3)cc1 -29.6%, O=C(CCn1nc(-c2ccc(Cl)cc2)ccc1=O)NCCCN1CCCCCC1 -17.5% [at 0.005 µM, 100% = signal doubled over neutral wells], CC(C)(C)C1=Nn2c(nnc2C2CCCCC2)SC1 27% [at 11 µM, 100% = signal doubled over neutral wells], C=CCNc1cc(C)oc(=O)c1C(=O)CCC -21.1% [at 0.015 µM, 100% = signal doubled over neutral wells], CCN1CCN(CCCNC(=O)c2ccc3c(c2)N(Cc2ccccc2)CCS3)CC1 -25.6% [at 11 µM, 100% = signal doubled over neutral wells], CCOC(=O)c1sc2nc(C)[nH]c(=O)c2c1C 8.29% [at 0.135 µM, 100% = signal doubled over neutral wells], CCCCc1nc(N)c(C#N)c(-c2ccco2)c1CCC 35.2%, COc1ccc(CCNC(=O)CCCc2nnc3n(C)c(=O)c4sccc4n23)cc1OC -17.7% [at 0.0016 µM, 100% = signal doubled over neutral wells], COc1ccc(CCNC(=O)CCC(=O)c2cccs2)cc1OC 35.6% [at 1.2 µM, 100% = signal doubled over neutral wells], COc1ccc(-n2c3c(c(=O)[nH]c2=O)C(NS(=O)(=O)c2ccc(Cl)cc2)(C(F)(F)F)C(=O)N3)cc1 (centres undefined) -27.1% [at 0.015 µM, 100% = signal doubled over neutral wells], N#Cc1cnn2c(C(F)(F)F)cc(-c3ccccc3)nc12 -14.3% [at 0.0016 µM, 100% = signal doubled over neutral wells], Cc1cc(C)c(CSc2nnnn2-c2ccc(C(=O)O)cc2)c(C)c1 -11.8% [at 1.2 µM, 100% = signal doubled over neutral wells], O=C(c1cccnc1)N(Cc1ccccc1)c1ccccc1 25.1%, CCCNC(=O)C1(C)CCCN(Cc2cccn2C)C1 (centres undefined) -16.6% [at 3.8 µM, 100% = signal doubled over neutral wells], CC(=O)Nc1ccc(Cl)c(-c2nc3ncccc3o2)c1 24% [at 0.005 µM, 100% = signal doubled over neutral wells], CC(C)CCN(CC(=O)NCc1ccc(F)cc1)S(=O)(=O)c1ccccc1F -38.5% [at 11 µM, 100% = signal doubled over neutral wells], CCOc1nc(NC(=O)NS(=O)(=O)Oc2ccccc2Cl)nc(-c2ccccc2)n1 -20.8% [at 0.0016 µM, 100% = signal doubled over neutral wells], CC1Oc2ccccc2N(Cc2cccc(F)c2)C1=O (centres undefined) -13.7% [at 0.005 µM, 100% = signal doubled over neutral wells], Cc1ccc(-c2ccc([C@@H]3[C@@H]4CN(Cc5ccccc5F)C[C@H]3N4)cc2)cc1 26.7% [at 0.42 µM, 100% = signal doubled over neutral wells], O=C(NC1CCCC1)C(C1CC1)n1c(-c2ccccn2)nc2ccccc21 (centres undefined) -23.1% [at 0.135 µM, 100% = signal doubled over neutral wells], CC(C)C(C(=O)NCc1ccco1)N(CC1CCCO1)C(=O)CNS(=O)(=O)c1ccc(F)cc1 (centres undefined) -14.9% [at 11 µM, 100% = signal doubled over neutral wells], CCSc1ncnc2sc3c(c12)CCC3 31.4%, COc1ccccc1-c1cnc2c(Nc3cccc(OC(F)(F)C(F)F)c3)nccn12 -17.8% [at 11 µM, 100% = signal doubled over neutral wells], Cc1cccc(CN2C(=O)CSc3ccc(C(=O)NC4CC4)cc32)c1 41% [at 0.135 µM, 100% = signal doubled over neutral wells], Cc1cc(NCc2ccccn2)nc2ccccc12 -14.9% [at 0.005 µM, 100% = signal doubled over neutral wells], CCOc1ccc(CCNC(=O)c2cc(C)on2)cc1OCC -13.4% [at 0.135 µM, 100% = signal doubled over neutral wells], O=C(CN1C(=O)NC(Cc2c[nH]c3ccccc23)C1=O)NCCc1ccccc1 (centres undefined) 21% [at 11 µM, 100% = signal doubled over neutral wells], COc1ccc(CCn2nnc(-c3ccc(NC(C)=O)c(Cl)c3)n2)cc1 -24.6% [at 11 µM, 100% = signal doubled over neutral wells], COc1cccc(-c2ccc3c(c2)N(Cc2cccc(F)c2)C(=O)C(C)S3)c1 (centres undefined) -26.7% [at 11 µM, 100% = signal doubled over neutral wells], COc1ccc(C2CC(=O)C(c3ccc(C)cc3)=CN2Cc2ccccc2)cc1 (centres undefined) -26.2%, O=c1c2sccc2n(Cc2cccc(F)c2)c(=O)n1-c1ccc(F)cc1 -14.5% [at 0.005 µM, 100% = signal doubled over neutral wells], COc1ccc2nc(CCN(C)C(=O)C3CCC(=O)N(Cc4cccc(F)c4)C3)[nH]c2c1 (centres undefined) -20.4%, CN(C(=O)c1ccc(C#N)cc1)c1nnc(-c2cnccn2)s1 -16.1% [at 0.42 µM, 100% = signal doubled over neutral wells], Cc1cc(C)n(CC(=O)n2c3ccccc3c3ccccc32)n1 20.6%, CN[C@H]1C[C@@H](c2ccccc2)N(C(C)=O)C[C@H]1CO -14% [at 0.135 µM, 100% = signal doubled over neutral wells]
